Most compounds without a hit are left out; they make up all but 1.5% or so of the library.
TcdB GH inh: inhibitors of Clostridioides difficile toxin B glycohydrolase; TcdB glycohydrolase enzymatic assay, plate reader; inhibition, % at 9.99 µM; 350,000 tested, 0.24% active; AID 652162; in the data active = inhibition above about 10%
DUSP3 inh: DUSP3 (human) phosphatase inhibition. P51452. recombinant VHR phosphatase, pNPP absorbance. inhibition, % at 13.3 µM. 290,000 tested, 0.52% active. AID 1654; in the data active = inhibition above about 50%
Target sequence (P51452 whole entry, looked up): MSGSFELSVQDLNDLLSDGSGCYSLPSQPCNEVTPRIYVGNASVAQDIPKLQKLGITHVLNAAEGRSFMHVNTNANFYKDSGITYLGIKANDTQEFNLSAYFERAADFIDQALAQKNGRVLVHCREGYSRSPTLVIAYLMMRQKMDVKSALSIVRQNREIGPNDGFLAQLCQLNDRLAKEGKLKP
Vc quorum ag: induces V. cholerae light production without autoinducers | activation, % at 18.7 µM | AID 588436 | 350,000 tested, 0.16% active | V. cholerae BH1578 lux reporter, luminescence, 6 h; in the data active = activation mostly above about 9.7%, no sharp cut-off
PrPC surface inh: cell surface PrPC inhibition, primary TR-FRET screen; TR-FRET read-out; inhibition, % at 13.8 µM; 370,000 tested, 0.43% active; in the data active = inhibition above about 24%; note: 0% = median of the test wells and 100% = reference compound wells
CCHF vOTU inh: CCHFV vOTU protease inhibition. Pep-AMC fluorescence. inhibition, % at 11.5 µM. 370,000 tested, 0.55% active; in the data active = inhibition above about 30%; note: 0% = vehicle wells with enzyme and 100% = no enzyme wells
PriA SSB inh: blocks PriA binding to SSB C-terminal tail; inhibition, % at 33 µM; 430,000 tested, 0.6% active; AlphaScreen SSBct-PriA binding, biotinylated peptide; in the data active = inhibition mostly above about 37%, no sharp cut-off; inactive = mostly below about 20%;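 note: plate controls were negative control peptide for no effect and reference peptide for full effect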
* = called active by the depositor.

How did COc1ccc(-c2ccc(SCc3cc(=O)n4cc(Cl)ccc4n3)nn2)cc1OC do in these assays?
PriA SSB inh: -30

How did CC1CN(c2oc(COc3ccc(Cl)cc3Cl)nc2C#N)CC(C)O1 (stereo not drawn) do in these assays?
DUSP3 inh: 18; Vc quorum ag: inactive; PrPC surface inh: 1; CCHF vOTU inh: 12; PriA SSB inh: 43*

How did Cc1ccc(C)c(NC(=S)N(CCc2nc3cc(C)c(C)cc3[nH]2)Cc2cccnc2)c1 do in these assays?
DUSP3 inh: 53*; Vc quorum ag: inactive; PrPC surface inh: 2; CCHF vOTU inh: -2; PriA SSB inh: 2

What do the screens show for `Cn1cccc1Cc1nnc(SCC(=O)Nc2ccc3c(c2)OCCO3)n1-c1ccc(F)cc1`?
TcdB GH inh: 0; DUSP3 inh: 43; Vc quorum ag: 0; PrPC surface inh: -1; CCHF vOTU inh: -2; PriA SSB inh: 12

Results for CCSc1ccccc1C(=O)N1CCC(S(=O)(=O)CC(=O)NC)CC1 ?
PriA SSB inh: 10

Results for CN(C)CCCN(C(=O)c1ccc(S(=O)(=O)N2CCc3ccccc32)cc1)c1nc2c(Cl)cccc2s1 ?
TcdB GH inh: 1; DUSP3 inh: -6; Vc quorum ag: inactive; PrPC surface inh: -9; CCHF vOTU inh: 4; PriA SSB inh: 46*

How did COC(=O)C1=C(c2ccc(F)cc2OCc2ccccc2)C[C@@H]2CC[C@H]1N2C(=O)NCCOc1ccccc1 do in these assays?
TcdB GH inh: 10*; Vc quorum ag: 0; PrPC surface inh: 4; CCHF vOTU inh: 2; PriA SSB inh: -14

What do the screens show for `CC(=O)Nc1ccc(C(=O)Nc2nc(-c3ccccn3)cs2)cc1`?
TcdB GH inh: 0; DUSP3 inh: 10; Vc quorum ag: 3; PrPC surface inh: 2; CCHF vOTU inh: -12; PriA SSB inh: 78*

What do the screens show for `N#C/C(=C\c1ccc(N2CCOCC2)o1)c1ccccc1`?
TcdB GH inh: 1; DUSP3 inh: -8; Vc quorum ag: -4; PrPC surface inh: -4; CCHF vOTU inh: -4; PriA SSB inh: 0

Results for CCOC(=O)N1CCN(c2cc(N)c([N+](=O)[O-])cc2F)CC1 ?
TcdB GH inh: 4; DUSP3 inh: 16; Vc quorum ag: 0; PrPC surface inh: -19; CCHF vOTU inh: 35*; PriA SSB inh: 6

Results for COc1ccccc1NC(=O)NCCc1ccc2c(c1)CCCN2C ?
PriA SSB inh: 56*

What do the screens show for `COc1ncccc1C(=O)Nc1cnn(C2CCOC2)c1` (stereo not drawn)?
PriA SSB inh: -16

How did CC(=O)Nc1ccc(N/C=C/C(=O)c2ccco2)cc1 do in these assays?
DUSP3 inh: -16; PrPC surface inh: -5; CCHF vOTU inh: 0; PriA SSB inh: 5

Results for CCc1ccc(NC(=O)CSc2nncn2-c2cccnc2)cc1 ?
TcdB GH inh: -1; DUSP3 inh: 56*; Vc quorum ag: 0; PrPC surface inh: 7; CCHF vOTU inh: 4; PriA SSB inh: -9

How did COC(=O)c1c(NC(=O)C2CCCCC2)sc2c1CCN(C(C)C)C2 do in these assays?
TcdB GH inh: 0; DUSP3 inh: 17; Vc quorum ag: 0; PrPC surface inh: -13; CCHF vOTU inh: -2; PriA SSB inh: 4

How did CCOc1ccccc1N(C)C(=O)c1cn(C)c(=O)c2ccccc12 do in these assays?
TcdB GH inh: 0; DUSP3 inh: 51*; Vc quorum ag: -1; PrPC surface inh: 11; CCHF vOTU inh: 13; PriA SSB inh: -5

Results for CC(C)C(=O)Nc1ccc(C(=O)NN=Cc2cc(Br)cc(Br)c2O)cc1 ?
PriA SSB inh: 2

How did Cc1cc(C(=O)Nc2nc(-c3ccccn3)cs2)ccc1[N+](=O)[O-] do in these assays?
TcdB GH inh: 4; DUSP3 inh: 20; Vc quorum ag: 0; PrPC surface inh: -5; CCHF vOTU inh: 5; PriA SSB inh: 47*

Results for CCN(c1ccccc1)S(=O)(=O)c1ccc(C(=O)N(CCCN(C)C)c2nc3cc4c(cc3s2)OCO4)cc1 ?
TcdB GH inh: -1; DUSP3 inh: -17; Vc quorum ag: inactive; PrPC surface inh: -13; CCHF vOTU inh: 4; PriA SSB inh: 32

What do the screens show for `Cc1ccc2[nH]c(C)c(C=NNc3nc4ccccc4s3)c2c1`?
PriA SSB inh: 52*

Results for Cc1cc(C(=O)CSc2nc(N)cc(=O)[nH]2)c(C)n1CC1CCCO1 (stereo not drawn) ?
TcdB GH inh: 12*; Vc quorum ag: inactive; PrPC surface inh: 0; CCHF vOTU inh: 7; PriA SSB inh: 3

From PubChem
